Assay results as given in PubChem BioAssay (NCI).
About 83,000 compounds went through this panel and 20% of them were active in at least one assay; those are over-represented in the sample as a whole.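 Negative percent growth values reflect cell death: -40 means 40% of the cells present at the start died, and -100 means all died.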 Calls of active or inactive are those of the source. The calls were made as follows: active = growth percent below 10; inactive = the rest.

Assays:
Assay in all cases: NCI-60 one-dose screen, 48 h (100 = growth as untreated, 0 = no growth, -100 = all killed)
Conditions in all cases: 10 µM unless noted
[1] = system: NCI-H23 lung
[2] = system: NCI-H226 lung
[3] = system: NCI-H322M lung
[4] = system: HOP-62 NSCLC
[5] = system: NCI-H460 lung
[6] = system: NCI-H522 lung
[7] = system: A549/ATCC NSCLC
[8] = system: 786-0 renal
[9] = system: COLO 205 colon
[10] = system: DU-145 prostate
[11] = system: K-562 leukemia
[12] = system: MALME-3M melanoma
[13] = system: MDA-MB-231 breast
[14] = system: RXF 393 renal
[15] = system: SF-268 CNS
[16] = system: SF-295 CNS
[17] = system: SF-539 CNS
[18] = system: UACC-257 melanoma
[19] = system: M14 melanoma

Measured: growth

CC(=O)Oc1c(Cl)c(Cl)c(Cl)c(Cl)c1Cl
inactive: [1] 95.3% | [2] 103% | [3] 92.3% | [4] 95.9% | [5] 105% | [6] 90.2% | [7] 85.9% | [8] 100% | [9] 106% | [10] 105% | [11] 101% | [12] 91.7% | [13] 86.3% | [14] 116% | [15] 96.1% | [16] 97.7% | [17] 86.3% | [18] 94.1% | [19] 105%

CN(C)c1nc(-c2cccs2)n2nc(-c3ccc(Cl)cc3)cc2n1
active: [2] -25.5% | [4] -39.5% | [5] -1.56% | [8] -40.7% | [16] -5.01%
inactive: [1] 61.9% | [3] 11.8% | [6] 39.9% | [7] 10.9% | [9] 39.1% | [10] 72.2% | [11] 73.7% | [12] 57.6% | [13] 19.3% | [14] 13.3% | [15] 55% | [17] 47.5% | [18] 79.6% | [19] 61.4%

O=C(Nc1ccc(Cl)cc1)c1cc(-c2ccc(Cl)cc2)c2sc(=O)[nH]c2n1
active: [1] 2.31% | [2] 0.841% | [3] 6.21% | [4] -19% | [5] -5.14% | [6] -26.3% | [7] 1.59% | [8] 6.31% | [9] -52.1% | [11] -12.8% | [12] -13.8% | [13] -30.9% | [14] -3.38% | [16] -12.5% | [17] 7.84% | [18] -24.9% | [19] 8.92%
inactive: [10] 16.5% | [15] 14.1%

CC(C)CC1NC(=O)C(CC(C)C)N(CO)C1=O (centres undefined)
inactive: [1] 104% | [2] 91.3% | [3] 95% | [4] 107% | [5] 116% | [6] 90.4% | [7] 102% | [8] 102% | [9] 111% | [10] 119% | [11] 97.1% | [12] 101% | [13] 97.1% | [14] 111% | [15] 112% | [16] 120% | [17] 111% | [18] 102% | [19] 101%

CSC1=N/C(=C\c2cccc(OCc3ccc(Cl)cc3)c2)C(=O)N1
inactive: [1] 82.8% | [2] 75% | [3] 87.2% | [4] 99.4% | [5] 81.3% | [6] 48% | [7] 83.4% | [8] 83.8% | [9] 82.8% | [10] 77.7% | [11] 81.7% | [12] 99% | [13] 99.8% | [14] 104% | [15] 85.3% | [16] 87.6% | [17] 99% | [18] 100% | [19] 88%

NC(N)=N/N=C/c1cccc(Cl)c1Cl
active: [9] -33.1% | [11] 4.22%
inactive: [1] 86.9% | [2] 84.8% | [3] 96.9% | [4] 82.5% | [5] 64.2% | [6] 80.8% | [7] 87.9% | [8] 83.6% | [10] 69.3% | [12] 94.9% | [13] 81.6% | [14] 81.3% | [15] 69.5% | [16] 109% | [17] 96.4% | [18] 70.1% | [19] 62.7%

CS(=O)(=O)c1ccc(C(=O)N/N=C/c2ccc3c(c2)OCO3)cc1
inactive: [1] 96.9% | [2] 91.1% | [3] 96.2% | [4] 96.8% | [5] 107% | [6] 86% | [7] 67.7% | [8] 102% | [9] 110% | [10] 108% | [11] 85.5% | [12] 105% | [13] 107% | [14] 120% | [15] 104% | [16] 101% | [17] 105% | [18] 59.1% | [19] 106%

CCN(CC)CCCC(C)Nc1c(-c2ccccc2)cnc2cc(Cl)ccc12 (centres undefined)
inactive: [1] 73.2% | [2] 115% | [3] 97.4% | [4] 101% | [5] 76.4% | [6] 50.1% | [7] 57.1% | [8] 52% | [9] 85.3% | [10] 87.5% | [11] 13.3% | [13] 63.1% | [14] 63.4% | [15] 77.7% | [16] 86.5% | [17] 83.2%
active: [12] -6.83% | [18] -26.6% | [19] -95.7%

Nc1c(C(=O)C[C@@H](N)CO)ccc2c1C(=O)CCO2
inactive: [1] 55.2% | [2] 76.3% | [3] 16.7% | [4] 28.1% | [5] 13% | [6] 45.1% | [7] 40.4% | [8] 78.6% | [9] 46.9% | [10] 42.9% | [11] 33.4% | [12] 48.2% | [13] 61% | [14] 90.7% | [15] 43.6% | [16] 48.3% | [17] 41.3% | [18] 65.4% | [19] 48.6%

COc1ccc2nc3cc(Cl)ccc3c(NC(=O)CSc3ccc(Cl)cc3)c2c1
active: [1] -90% | [2] -44.4% | [3] -90.1% | [4] -99.5% | [5] -84.4% | [6] -96.5% | [7] -69.4% | [8] -98.2% | [9] -20.1% | [10] -98.3% | [11] -3.86% | [12] -77.1% | [13] -69.3% | [14] -99.1% | [15] -88.9% | [16] -86.2% | [17] -91.9% | [18] -90% | [19] -97.4%

Fc1cc(-c2cnc3nonc3n2)c(Cl)cc1Cl
active: [6] -72.3%
inactive: [1] 94.2% | [2] 111% | [3] 94.1% | [4] 98.3% | [5] 106% | [7] 102% | [8] 79.3% | [9] 60.2% | [10] 85.3% | [11] 28.9% | [12] 41.1% | [13] 83.4% | [14] 93% | [15] 90.9% | [16] 99.4% | [17] 110% | [18] 96% | [19] 76.8%

C=C(C)[C@@H]1CC[C@]2(C(=O)NC(COC(=O)C(Cl)Cl)(COC(=O)C(Cl)Cl)COC(=O)C(Cl)Cl)CC[C@]3(C)[C@H](CC[C@@H]4[C@@]5(C)CC[C@H](OC(C)=O)C(C)(C)[C@@H]5CC[C@]43C)[C@@H]12
inactive: [1] 72% | [2] 84.2% | [3] 88.8% | [4] 82.7% | [5] 15.8% | [6] 48.1% | [7] 27.7% | [8] 37.3% | [9] 36.1% | [10] 50.7% | [11] 25.2% | [12] 96.2% | [13] 54.1% | [14] 42.6% | [15] 58.8% | [16] 60.9% | [17] 76.5% | [18] 79.5% | [19] 59.9%

O=C(CCCCCCN1CC(=O)N2[C@@H](c3ccc(Cl)c(Cl)c3)c3[nH]c4ccccc4c3C[C@H]2C1=O)NO
inactive: [1] 54% | [2] 84.8% | [3] 53.5% | [4] 54.1% | [5] 39.1% | [6] 17.8% | [7] 79.9% | [8] 71.8% | [9] 58.9% | [10] 56.7% | [11] 17.9% | [12] 40% | [13] 44.4% | [14] 36.5% | [15] 74.7% | [16] 61.8% | [17] 52% | [18] 65.5% | [19] 50.6%

COc1ccc(N=C2CSc3nnc(-c4cc(F)c(Cl)cc4Cl)n3N2)cc1
inactive: [2] 27.9% | [18] 38.5%
active: [1] -22.1% | [3] 6.08% | [4] -33.7% | [5] -63.2% | [6] -27.7% | [7] -21.1% | [8] -44.5% | [9] -21.1% | [10] -48.9% | [11] -58.4% | [12] -45.1% | [13] -4.51% | [14] -52.7% | [15] 7.12% | [16] -16.2% | [17] -67.3% | [19] -44.7%

CC(C)[C@@]12C[C@@H](OC(=O)C3CO3)[C@@](C)(O1)[C@@H]1CC[C@@H](C)[C@H]1[C@@H]2OC(=O)/C=C/c1ccccc1 (some centres undefined)
inactive: [1] 85.9% | [2] 68.3% | [3] 83.9% | [4] 76.6% | [5] 101% | [6] 72.8% | [7] 75.7% | [8] 95.5% | [9] 107% | [10] 107% | [11] 105% | [12] 84% | [13] 76.6% | [14] 67% | [15] 67.2% | [16] 101% | [17] 90.7% | [18] 74.7% | [19] 101%

CC(C)CC(=O)C(CCc1ccccn1)C(C)C (centres undefined)
inactive: [1] 98.4% | [2] 97.9% | [3] 116% | [4] 112% | [5] 107% | [6] 95.3% | [7] 93.9% | [8] 105% | [9] 130% | [10] 111% | [11] 107% | [12] 109% | [13] 108% | [14] 124% | [15] 103% | [16] 95.2% | [17] 106% | [18] 92.4% | [19] 105%
